This note sets out measurements from PubChem BioAssay (Tox21).

Unmarked numbers belong to inactive results. Records with an inconclusive call do not appear. Calls of active or inactive are those of the source. Unless noted, calls follow the shape of the dose curve; as a rule, active = well fitted curve in the direction sought with a large enough effect in the repeat runs; inconclusive = weak or mixed curves; inactive = no such curve, though single readings can be large; an effect the other way counts as inactive or inconclusive.

A short description of experiment [1]: A CellTox Green Cytotoxicity Assay to monitor cytotoxicity in HepG2 cells - 8 hour (AID 1224890). Also: nearly all actives have a fitted effect of over 45% in size. A digest of the protocol:
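Real-time, homogeneous cytotoxicity readout: dead-cell DNA staining by CellTox Green in HepG2 monolayers, fluorescence measured at timed intervals up to 40 h of continuous compound exposure.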

Experiment [2] is described as follows: qHTS assay to identify small molecule antagonists of the estrogen receptor alpha (ER-alpha) signaling pathway using the BG1 cell line in the presence of 0.1 nM 17-beta-estradiol - cell viability counter screen (AID 1259241). Also: nearly all actives have a fitted effect of over 40% in size. Put shortly:
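Cells were plated and left 24 hr, compounds in DMSO were pinned in, 17beta-estradiol was added to 0.1 nM final, and after 22 hr CellTiter-Fluor reagent was added for 30 min before fluorescence was read.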
For orientation: Quantitative high-throughput screening tests each substance at several concentrations.

The nature of experiment [3]: qHTS assay to identify small molecule antagonists of the androgen receptor (AR) signaling pathway using the MDA cell line in the presence of 0.5 nM R1881 - cell viability counter screen (AID 1259242). Also: nearly all actives have a fitted effect of over 45% in size. Put shortly: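 Cytotoxicity toward MDA-kb2 cells is measured by CellTiter-Fluor live-cell protease fluorescence after 16 hr compound exposure at 37C in the presence of 0.5 nM R1881 stimulator.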

Experiment [4] in a line: qHTS assay to identify small molecule HDAC inhibitors - cell viability counter screen (AID 1259365). Also: series mostly up to about 92 µM; nearly all actives have a fitted effect of over 50% in size. Put shortly: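 Counter screen in wild-type HCT-116 cells: compounds dissolved in DMSO are pin-transferred onto overnight-plated cells and left 2hr at 37C. ATP-based CellTiter-Glo luminescence then measures viable cells.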
Experiment [5] in a line: qHTS assay to identify small molecule agonists of the sonic hedgehog signaling (Shh) pathway - cell viability counter screen (AID 1259366). Also: nearly all actives have a fitted effect of over 50% in size. Also: potency is read from the fitted curve at half-maximal effect. A digest of the protocol:
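Cells are plated at 2,000 per well and left 4hr at 37C, 5% CO2 before compound addition. After 23hr of treatment, CellTiter-Fluor reagent is added for 1hr at 37C and fluorescence is measured.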

The nature of experiment [6]: qHTS assay to identify small molecule antagonists of the sonic hedgehog signaling (Shh) pathway - cell viability counter screen (AID 1259367). Also: nearly all actives have a fitted effect of over 55% in size. A digest of the protocol:
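Cells: 3T3 Gli1-Luc, 2,000/well, 4 hr pre-incubation. Compounds in DMSO, then conditioned medium. Incubation 24 hr, 37C, 5% CO2. CellTiter-Fluor at 23 hr, 1 hr, fluorescence.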

Experiment [7] can be described thus: qHTS assay to identify small molecule HDAC inhibitors (AID 1259364). Also: top concentration of the series differs between compounds; nearly all actives have a fitted effect of over 45% in size. Put shortly: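 Homogeneous cell-based luminescent assay of endogenous class I/II HDAC activity; HCT-116 cells, 2 h compound exposure, 30 min HDAC-Glo development at RT.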
Experiment [8] addresses Androgen receptor (Homo sapiens) (UniProt P10275). The experiment can be described thus: qHTS assay to identify small molecule antagonists of the androgen receptor (AR) signaling pathway using the MDA cell line in the presence of 0.5 nM R1881 (AID 1259243). Also: nearly all actives have a fitted effect of over 50% in size. A digest of the protocol: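 Steps: seed MDA-kb2 cells, incubate 5 hr at 37C; pin-transfer compounds in DMSO; add R1881 to 0.5 nM final; incubate 16 hr; add ONE-Glo, wait 30 min at room temperature; read luminescence.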

The target in experiment [9] is Estrogen receptor (Homo sapiens) (UniProt P03372). The experiment can be described thus: qHTS assay to identify small molecule antagonists of the estrogen receptor alpha (ER-alpha) signaling pathway using the BG1 cell line in the presence of 0.1 nM 17-beta-estradiol (AID 1259244). Also: nearly all actives have a fitted effect of over 50% in size. A digest of the protocol: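 After 5 days in hormone-depleted medium (charcoal-stripped serum, no phenol red), VM7Luc4E2 cells were seeded, incubated 24 h, then co-treated with compound and 0.1 nM (final) estradiol for 22 h before luminescence detection.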
Sequence of Estrogen receptor (Homo sapiens) (P03372 whole entry, looked up): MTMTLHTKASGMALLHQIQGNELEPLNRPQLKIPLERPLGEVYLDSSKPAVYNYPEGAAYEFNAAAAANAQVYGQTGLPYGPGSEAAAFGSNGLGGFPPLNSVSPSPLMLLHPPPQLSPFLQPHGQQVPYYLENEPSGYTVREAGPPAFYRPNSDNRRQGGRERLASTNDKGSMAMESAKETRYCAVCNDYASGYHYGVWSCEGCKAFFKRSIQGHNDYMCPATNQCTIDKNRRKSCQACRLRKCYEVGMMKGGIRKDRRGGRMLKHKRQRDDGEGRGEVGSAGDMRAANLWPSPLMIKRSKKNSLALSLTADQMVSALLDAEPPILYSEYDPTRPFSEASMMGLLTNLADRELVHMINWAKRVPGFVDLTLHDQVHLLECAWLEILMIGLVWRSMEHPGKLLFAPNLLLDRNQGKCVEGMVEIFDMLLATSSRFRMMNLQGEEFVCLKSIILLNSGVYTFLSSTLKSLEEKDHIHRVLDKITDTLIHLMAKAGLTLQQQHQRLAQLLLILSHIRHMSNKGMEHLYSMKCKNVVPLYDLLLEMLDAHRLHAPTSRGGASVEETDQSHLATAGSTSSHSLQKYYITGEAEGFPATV

A short description of experiment [10]: qHTS assay to identify small molecule phospholipidosis (PLD) inducers (AID 1259344; active = well fitted curve in the direction sought with a large enough effect; an effect the other way counts as inactive or inconclusive). A digest of the protocol: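 Phospholipidosis is scored by imaging LipidTOX-stained pits in HepG2 cells exposed to compound for 24 h at 37 C; pit counts and integrated intensities per well and per cell serve as outputs.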

Sequence of Androgen receptor (Homo sapiens) (P10275 whole entry, looked up): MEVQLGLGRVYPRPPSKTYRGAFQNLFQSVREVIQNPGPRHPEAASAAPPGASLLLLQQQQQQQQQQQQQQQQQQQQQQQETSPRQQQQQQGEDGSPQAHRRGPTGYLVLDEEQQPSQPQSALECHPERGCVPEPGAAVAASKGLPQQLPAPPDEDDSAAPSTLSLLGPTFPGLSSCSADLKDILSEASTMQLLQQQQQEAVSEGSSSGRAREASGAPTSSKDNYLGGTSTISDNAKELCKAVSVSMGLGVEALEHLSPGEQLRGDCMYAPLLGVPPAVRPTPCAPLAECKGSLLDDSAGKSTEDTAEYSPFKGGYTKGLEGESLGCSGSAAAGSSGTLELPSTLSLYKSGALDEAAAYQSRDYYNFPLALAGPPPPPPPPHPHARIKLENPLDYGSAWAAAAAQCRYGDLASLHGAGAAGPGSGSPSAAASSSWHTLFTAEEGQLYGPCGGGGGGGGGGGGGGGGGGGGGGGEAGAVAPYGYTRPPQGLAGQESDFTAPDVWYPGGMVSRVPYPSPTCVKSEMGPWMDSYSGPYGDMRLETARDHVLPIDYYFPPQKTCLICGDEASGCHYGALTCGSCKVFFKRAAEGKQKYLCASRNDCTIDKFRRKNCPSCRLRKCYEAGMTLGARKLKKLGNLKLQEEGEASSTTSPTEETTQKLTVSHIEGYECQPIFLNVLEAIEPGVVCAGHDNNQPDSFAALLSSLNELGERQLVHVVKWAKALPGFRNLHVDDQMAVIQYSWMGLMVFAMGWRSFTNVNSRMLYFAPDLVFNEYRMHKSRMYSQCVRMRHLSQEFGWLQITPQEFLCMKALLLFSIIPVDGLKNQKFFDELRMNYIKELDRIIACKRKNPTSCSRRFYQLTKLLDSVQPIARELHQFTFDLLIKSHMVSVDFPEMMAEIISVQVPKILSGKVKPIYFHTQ

As for `CC(=O)c1sc(C)nc1C`, the call in experiment [1], in experiment [3] and in experiment [4] was inactive. For the same compound, the Potency result in [2], in [5] and in experiment [6] was “inactive” throughout.

Regarding `O=Cc1ccc(Cl)c(Cl)c1`, the compound was classed as inactive in experiment [1], in experiment [3] and in experiment [4]. Moreover, the Potency result in experiment [2], in experiment [7], in experiment [5] and in [6] was “inactive” throughout.

With `CC(C(=O)O)c1ccc2c(c1)CC(=O)c1ccccc1S2` (stereo not drawn), the result in experiment [1], in experiment [3], in [10] and in [4] was inactive. Moreover, the Potency entry in experiment [8], in experiment [9], in experiment [7], in experiment [5] and in experiment [6] was “inactive” in each case.

For the compound `C=C(C)C(=O)OCCNC(C)(C)C`, the compound was called inactive in experiment [1], in [3] and in [4]. The Potency entry in [2], in experiment [7], in [5] and in experiment [6] was “inactive” throughout.

As to `CCC(C)(CCC(C)C)C(=O)O` (stereo not drawn), the compound was classed as inactive in experiment [1], in experiment [3] and in [4]. Further, the Potency result in experiment [2], in experiment [7], in experiment [5] and in [6] was “inactive” each time.

Turning to `Cc1ccc2ccc(Cl)cc2n1`, the compound was called inactive in experiment [1], in [3] and in [4]. Besides, the Potency result in experiment [8], in experiment [9], in experiment [7], in experiment [5] and in [6] was “inactive” throughout.

On to `CC(CN)CC(C)(C)CCN` (stereo not drawn), for which the compound was classed as inactive in experiment [1] and in [4]. The Potency entry in experiment [2], in experiment [7], in [5] and in [6] was “inactive” in each case.

`CCc1ccc(C=O)cc1`: the result in [1], in experiment [3] and in [4] was inactive. Further, the Potency result in [2], in experiment [7], in experiment [5] and in experiment [6] was “inactive” throughout.

As for `C=Cc1ccccn1`, the result in [1], in experiment [3] and in [4] was inactive. Besides, the Potency entry in experiment [2], in experiment [7], in [5] and in [6] was “inactive” each time.

In the case of `CCO[Si](CCCS)(OCC)OCC`, the outcome in experiment [1], in experiment [3] and in experiment [4] was inactive. The Potency result in experiment [2], in [7], in experiment [5] and in experiment [6] was “inactive” each time.

Take `CCCCCOC(=O)CCC`: the outcome in experiment [1], in experiment [3] and in experiment [4] was inactive. Besides, the Potency result in experiment [2], in experiment [7], in [5] and in [6] was “inactive” throughout.

For the compound `CC(C)CCCCOC(=O)c1ccccc1C(=O)OCCCCC(C)C`, the result in experiment [1], in [3] and in [4] was inactive. Also, the Potency entry in experiment [2], in experiment [7], in [5] and in [6] was “inactive” each time.

For `CCCC/C=C\CCCCCCCCCC=O`, the call in experiment [1], in [3] and in [4] was inactive. For the same compound, the Potency result in experiment [2], in experiment [7], in [5] and in experiment [6] was “inactive” each time.

Take `Cc1cc(Cl)c(C)cc1Cl`: the outcome in experiment [1], in experiment [3] and in [4] was inactive. Further, the Potency entry in experiment [8], in experiment [7], in experiment [5] and in [6] was “inactive” each time.

Take `OCCCCC(O)CO` (stereo not drawn): the compound was called inactive in experiment [1], in [3] and in [4]. In addition, the Potency result in [2], in experiment [7], in experiment [5] and in [6] was “inactive” each time.

On to `O=C(O)C(=O)Cc1ccccc1`, for which the outcome in [1], in [3] and in [4] was inactive. Moreover, the Potency entry in [8], in experiment [9], in [7], in experiment [5] and in experiment [6] was “inactive” throughout.

Take `CCOC(=O)[C@H](CCc1ccccc1)N[C@@H](C)C(=O)N1C(=O)N(C)C[C@H]1C(=O)O`: the call in [1], in [3], in [10] and in experiment [4] was inactive. In addition, the Potency result in experiment [9], in [7], in experiment [5] and in experiment [6] was “inactive” in each case.

Take `On1nnc2ccccc21`: the call in experiment [1], in experiment [3] and in experiment [4] was inactive. Further, the Potency result in experiment [9], in experiment [7], in experiment [5] and in experiment [6] was “inactive” throughout.

Regarding `O=C(c1ccc(O)cc1)c1ccc(O)c(O)c1O`, the compound was called inactive in experiment [1], in experiment [3] and in experiment [4]. In addition, the Potency in [5] is 30.8 µM (active).

As to `C=CC(OCC)OCC`, the outcome in [1], in [3] and in experiment [4] was inactive. Besides, the Potency result in [5] and in experiment [6] was “inactive” throughout.

With `CC(C)(C)c1cc(CCC(=O)NN)cc(C(C)(C)C)c1O`, the outcome in experiment [1], in experiment [3] and in experiment [4] was inactive. The Potency result in experiment [7], in experiment [5] and in experiment [6] was “inactive” in each case.

Consider `CC(C)C(=O)OCCc1ccccc1`, for which the outcome in [1], in experiment [3] and in experiment [4] was inactive. The Potency entry in [9], in [7], in experiment [5] and in experiment [6] was “inactive” each time.

For `CC(=O)CCCCn1c(=O)c2c(ncn2C)n(C)c1=O`, the compound was classed as inactive in experiment [1], in [3], in [10] and in experiment [4]. Besides, the Potency result in experiment [9], in experiment [5] and in [6] was “inactive” each time.

Take `CC1COc2ccccc2N1` (stereo not drawn): the compound was called inactive in experiment [1], in experiment [3] and in [4]. In addition, the Potency result in experiment [7], in experiment [5] and in [6] was “inactive” in each case.

Take `CC[C@H](C)C(=O)O[C@H]1C[C@H](O)C=C2C=C[C@H](C)[C@H](CC[C@@H](O)C[C@@H](O)CC(=O)O)[C@H]21`: the compound was called inactive in experiment [1], in [3], in experiment [10] and in experiment [4]. Besides, the Potency entry in experiment [9], in experiment [5] and in [6] was “inactive” throughout.

Regarding `Cc1ccc(S(=O)(=O)O)c(C)c1`, the outcome in experiment [1], in [3] and in [4] was inactive. In addition, the Potency result in experiment [9], in [7], in experiment [5] and in experiment [6] was “inactive” throughout.
